Source: PubChem BioAssay
Eya2 inh: inhibitors of human Eya2 phosphatase activity; AID 488837; recombinant Eya2, OMFP fluorescence dephosphorylation (OMFP is methylfluorescein phosphate); actives 0.006% (n = 330,000); O00167; Potency, µM (doses to about 76.9 µM), most hits filed as inhibitors
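Eya2 (0.2 uM) preincubated 10 min at ambient with compound, then OMFP substrate added at 50 uM; 10 min reaction in 50 mM HEPES pH 7.5, 50 mM NaCl, 5 uM MgCl2, 0.05% BSA, 1 mM DTT. Fluorescence read at Ex 485/Em 525 nm.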
CtBP-E1A inh: CtBP/E1A binding inhibition; actives 0.49% (n = 340,000); AlphaScreen GST-E1A/His-CtBP binding, 1536-well; stronger effect = lower value; activity change, % (concentration not given with the values); in the data active = activity change below about -65%; inconclusive = mostly about -30% to -63%
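GST-E1A and His-tagged CtBP (125 nM each as 5X stock) were preincubated with pin-transferred compound for 2 h at 37 °C in the dark, then glutathione donor and nickel acceptor beads were added for 1 h before AlphaScreen reading.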
Six1-Eya2 inh: inhibitors of human Six1/Eya2 interaction; activity change, % (test concentration not listed); AID 651725; actives 0.56% (n = 360,000); Q15475+O00167; AlphaScreen GST-Six1/His-Eya2 binding, biochemical; stronger effect = lower value; in the data active = activity change below about -65%; inconclusive = mostly about -30% to -63%
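GST-Six1 + His-Eya2 (5X stock: 250/500 nM); Tris pH 8.0, 300 mM NaCl, 0.05% BSA, 0.02% Tween 20; GSH donor/Ni acceptor beads; 1 h 37 °C dark; AlphaScreen readout.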
PI4K2A block: inhibitors of human PI4K2A; Q9BTU6; purified PI4K2A, ADP-Glo luminescence, 1 h; stronger effect = lower value; activity change, negative = inhibition, % at 76.9 µM; actives 0.13% (n = 420,000); in the data active = activity change below about -50%; inconclusive = mostly about -30% to -49%
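In this quantitative HTS, ADP production by PI4K2A was quantified luminescently after 1 h at ambient temperature; 100 microM adenosine served as plate-quality control.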
USP2a inh: inhibitors of human ubiquitin-specific protease USP2a; O75604; USP2 core, Ub-CHOP2 coupled fluorogenic reporter, 485/531; Potency, µM (top dose mostly 38.3 µM), actives largely listed as inhibitors; actives 0.01% (n = 330,000)
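USP2 core (10nM final) preincubated 30min RT with compound in 20mM Tris-HCl pH 8.0, 2mM CaCl2, 2mM beta-mercaptoethanol, 0.05% CHAPS; 25nM Ub-CHOP2 plus 25nM reporter substrate added, fluorescence (Ex485/Em531) read after 60min.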
RGS4 inhibitor: inhibitors of human regulator of G protein signaling 4; actives 0.039% (n = 390,000); Transcreener GDP fluorescence polarization, RGS4-accelerated GTP hydrolysis; AID 504845; Potency, µM (doses to about 114 µM), hits mostly inhibitors; P49798; also: nearly all actives have a fitted effect of over 75% in size
Target sequence (P49798 whole entry, looked up): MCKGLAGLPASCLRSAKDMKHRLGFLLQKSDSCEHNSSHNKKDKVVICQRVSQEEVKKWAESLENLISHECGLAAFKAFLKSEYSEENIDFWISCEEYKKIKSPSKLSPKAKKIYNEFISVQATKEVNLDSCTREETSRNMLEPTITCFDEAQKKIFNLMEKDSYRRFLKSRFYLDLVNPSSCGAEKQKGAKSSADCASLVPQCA
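MLSMR compounds (23 nl, pin-transferred) preincubated 10 min at room temperature with a 500nM (2x) first reagent, then RGS4 at 900nM (2x) plus Transcreener GDP mix added; fluorescence polarization (620/688 nm) read before and after 90 min at 30 °C.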
Each line names hits and unclear results; the compound was inactive in the other large screens. Hits are enriched below; roughly 0.72% of the tested compounds scored in any of these assays. Unless noted, calls follow the shape of the dose curve; as a rule, active = well fitted curve in the direction sought with a large enough effect; inconclusive = small, poorly fitted or top-dose-only effect, or another doubt; inactive = no such curve, though single readings can be large; an effect the other way counts as inactive or inconclusive.

Cc1cc([N+](=O)[O-])cc(/C=N/n2c(C)nc3ccccc3c2=O)c1O	CtBP-E1A inh -86, Six1-Eya2 inh inconclusive
Oc1ccc(/C=N/NC(=S)Nc2cccnc2)c(O)c1O	CtBP-E1A inh -93.4, Six1-Eya2 inh -89.4
C#CCOCCOCCOCCNc1nc(N2CCN(C(=O)CCCCCCCCCCNC(=O)[C@H](CCCCN)n3cc(C[C@@H](C)CC)nn3)CC2)nc(N2CCN(C(=O)CCCCCCCCCCNC(=O)[C@H](CCCN=C(N)N)n3cc(C[C@@H](C)CC)nn3)CC2)n1	Eya2 inh inconclusive, USP2a inh 10µM, RGS4 inhibitor inconclusive
CC(=O)Nc1c(C)nn(-c2ccccc2)c1N1CCC(C(=O)NCc2ccc(F)cc2)CC1	none (no result: Eya2 inh, CtBP-E1A inh, Six1-Eya2 inh, USP2a inh)
CCC(=O)Nc1ccc(Cl)c(-c2nc3ncccc3o2)c1	CtBP-E1A inh inconclusive, Six1-Eya2 inh -67.8
COCCCN1C(=O)[C@H](CC(=O)N2CCN(C(=O)c3ccco3)CC2)[C@]2(C(=O)OC)CCCCC=C12	none (no result: Eya2 inh, CtBP-E1A inh, Six1-Eya2 inh, USP2a inh, RGS4 inhibitor)
Nc1ccc(N)c(C(=O)O)c1	CtBP-E1A inh inconclusive, Six1-Eya2 inh -81.7, PI4K2A block -66.0, USP2a inh inconclusive, RGS4 inhibitor inconclusive
CCc1c(C)nc2c(C#N)c[nH]n2c1=O	CtBP-E1A inh -77.4, Six1-Eya2 inh inconclusive
CCOc1cc(/C=C(\C#N)c2[nH]nc(N)c2C#N)ccc1O	CtBP-E1A inh -81, Six1-Eya2 inh -67
O=C(Nc1ccc(S(=O)(=O)N2CCOCC2)cc1)c1cc(-c2cc(Cl)ccc2O)n[nH]1	none (no result: CtBP-E1A inh)
Cn1c2ccccc2c2n[nH]c(=S)nc21	CtBP-E1A inh -79, Six1-Eya2 inh -83
CC(C)(C)c1ccc(C(=O)NCC(=O)OCc2cc(=O)n3nc(C4CC4)sc3n2)cc1	none (no result: Eya2 inh, CtBP-E1A inh, Six1-Eya2 inh, USP2a inh)
Cc1ccc(SC2=C(N(C)C)C(=O)c3ccccc3C2=O)cc1	CtBP-E1A inh -86, Six1-Eya2 inh -84, RGS4 inhibitor inconclusive (no result: Eya2 inh, USP2a inh)
O=C(Nc1cccc(C(F)(F)F)c1)Oc1ccc(Cl)c2cccnc12	CtBP-E1A inh -96, Six1-Eya2 inh -70
O=C(Nc1nnc(S(=O)(=O)N2CCCc3ccccc32)s1)c1ccc(Cl)cc1	none (no result: Eya2 inh, CtBP-E1A inh, Six1-Eya2 inh, USP2a inh)
CCN(C(=O)Cn1nnc2sc(-c3ccccc3)cc2c1=O)c1cccc(C)c1	RGS4 inhibitor inconclusive (no result: Eya2 inh, CtBP-E1A inh, Six1-Eya2 inh, USP2a inh)
O=C(CNCc1ccccn1)Nc1cc(S(=O)(=O)N2CCCCC2)ccc1Cl	CtBP-E1A inh -87.9, Six1-Eya2 inh -85.8
O=C(O)C1Nc2c(Cl)cc(Cl)cc2C2C=CCC12 (stereo unspecified)	Six1-Eya2 inh inconclusive, RGS4 inhibitor inconclusive
CN(C)c1ccc(NC2=C([N+](=O)[O-])CS(=O)(=O)C2)cc1	PI4K2A block -63.1
COc1ccccc1C1=NN(C2=NN=C(N)Cc3ncnn32)C(O)(C(F)(F)F)C1 (stereo unspecified)	CtBP-E1A inh -65, Six1-Eya2 inh inconclusive
CCCOc1cccc(C2c3c(oc4ccccc4c3=O)C(=O)N2c2nncs2)c1 (stereo unspecified)	none (no result: Eya2 inh, CtBP-E1A inh, Six1-Eya2 inh, USP2a inh)
O=S(=O)(c1ccc2nc(-c3ccco3)c(-c3ccco3)nc2c1)N1CCOCC1	Six1-Eya2 inh inconclusive, PI4K2A block -55, RGS4 inhibitor inconclusive
CC12CCC(C(=O)N(CSC(=S)N/N=C\c3ccccc3O)C1=O)C2(C)C (stereo unspecified)	CtBP-E1A inh -94, Six1-Eya2 inh -89, RGS4 inhibitor inconclusive
COc1ccc(C(=O)OCC(=O)c2c(N)n(C)c(=O)n(C)c2=O)cc1OC	none
CCc1ccc(S(=O)(=O)/N=C2\C=CC(=O)c3ccccc32)cc1	none (no result: CtBP-E1A inh, Six1-Eya2 inh, PI4K2A block, RGS4 inhibitor)
CC(NC(=O)/C(C#N)=C/c1ccco1)c1ccccc1 (stereo unspecified)	none
Cc1ccc(C)c(N2CCN(CCCNC(=O)Cn3c(-c4cccs4)cc4ccccc43)CC2)c1	none (no result: Eya2 inh, CtBP-E1A inh, Six1-Eya2 inh, USP2a inh)
Clc1ccc(OCc2nc(-c3ccccn3)n[nH]2)cc1	CtBP-E1A inh -94.3, Six1-Eya2 inh -92.1
O=C1c2[nH]nc(-c3ccccc3O)c2C(c2ccc(Cl)cc2)N1CCc1ccccc1 (stereo unspecified)	none (no result: Eya2 inh, CtBP-E1A inh, Six1-Eya2 inh, USP2a inh)
Cc1ccc2c(c1)c1n[nH]c(=S)nc1n2CCc1ccccc1	none (no result: CtBP-E1A inh)
O=C(O)C1Nc2c(O)cccc2C2C=CCC12 (stereo unspecified)	CtBP-E1A inh -81.9, PI4K2A block inconclusive, USP2a inh inconclusive, RGS4 inhibitor inconclusive
